Bioassay records as filed in PubChem BioAssay.
A selection: hits, their analogues and other compounds. The true share with any hit is near 1.1%.
Hsp90 block: displaces geldanamycin probe from tumor Hsp90; NCI-N417 lysate Hsp90, Cy3B-geldanamycin FP displacement; inhibition, % at 30 µM; 64,000 tested, 0.35% active; AID 429;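 active = inhibition above 50%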;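 note: 0% = tracer plus lysate wells and 100% = tracer alone without lysate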
BAP1 inh: blocks human BAP1 ubiquitin-AMC hydrolysis | Q92560 | recombinant BAP1, Ub-AMC hydrolysis fluorescence kinetic; hits give low values | calls only at 20 µM | 72,000 tested, 0.48% active | AID 436;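 active = activity remaining at or below 50% of control, provided the compound also passes the data quality filters; inactive = the rest, including low values that fail the filters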;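 note: 100% = DMSO wells rate and 0% = substrate alone blank rate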
DUSP1 inh: inhibitors of human MKP-1 phosphatase; recombinant MKP-1, OMFP hydrolysis fluorescence; inhibition, %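 (compounds tested at a single concentration somewhere between 10 and 100 µM)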; P28562; 65,000 tested, 0.15% active;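 active = inhibition above about 50%, limit read from the data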;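 note: 0% = DMSO max control wells and 100% = wells with enzyme stopped by NaOH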
HePTP inh: human HePTP phosphatase inhibition; P35236; recombinant HePTP phosphatase activity, OD absorbance; inhibition, % at 20 µM; 110,000 tested, 0.64% active; AID 521; in the data active = inhibition above about 50%;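 note: plate controls were vehicle for no effect and reference inhibitor for full effect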
Target sequence (P35236 whole entry, looked up): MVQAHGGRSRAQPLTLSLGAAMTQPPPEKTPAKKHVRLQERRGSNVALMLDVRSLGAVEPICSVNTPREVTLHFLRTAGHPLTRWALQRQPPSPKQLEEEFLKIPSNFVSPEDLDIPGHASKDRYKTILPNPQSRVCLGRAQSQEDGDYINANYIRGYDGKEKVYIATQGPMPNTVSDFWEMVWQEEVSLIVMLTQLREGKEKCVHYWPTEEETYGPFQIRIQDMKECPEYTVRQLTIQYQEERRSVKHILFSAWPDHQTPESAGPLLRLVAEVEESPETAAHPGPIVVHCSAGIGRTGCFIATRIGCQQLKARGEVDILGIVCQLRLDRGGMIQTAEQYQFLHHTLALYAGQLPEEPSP
Cdc25B block: human M-phase inducer phosphatase 2 inhibition. recombinant Cdc25B, OMFP fluorescence Ex485/Em525. P30305. inhibition, %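 (compounds tested at 10 µM final in the well)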. 65,000 tested, 0.1% active; in the data active = inhibition above about 50%
An asterisk follows results filed as active; i = inactive; · = not tested or not shown; + = active, no number; ! = not active in a repeat.

SMILES	Hsp90 block	BAP1 inh	DUSP1 inh	HePTP inh	Cdc25B block
CCC(NC(C)C)C(O)c1ccc(O)c(O)c1 (stereo unspecified)	59*!	i	16	6	10
Cc1c(-c2ccco2)[n+](=O)c2c(n1[O-])CCC2	-2	i	-23	1	-12
O=C(O)CCc1ccc(-c2ccccc2)n1CC(=O)O	-8	i	7	0	-9
Cc1c(C(=O)O)cccc1-n1c(C)ccc1C	·	·	·	104*	·
O=C1c2ccc(Oc3ccc4c(c3)C(=O)N(c3ccc(S)cc3)C4=O)cc2C(=O)N1c1ccc(S)cc1	·	·	·	102*	·
O=C(/C=C/c1ccco1)Nc1ccc(Cl)cc1C(=O)O	·	·	·	102*	·
C/C(=N\N=C1\NC(=O)C(CC(=O)Nc2ccc(C(=O)O)cc2)S1)c1ccc([N+](=O)[O-])cc1 (stereo unspecified)	·	·	·	94*	·
Cc1cc(C)nc(SCC(=O)Nc2ccc(C)c(NC(=O)CSc3nc(C)cc(C)n3)c2)n1	·	·	·	9	·
CCn1c(CSc2nnc3ccccn23)nc2cc(C(=O)O)ccc21	138*	i	-7	8	-13
CC1=C(C(=O)OCc2ccccc2)C(c2ccc(O)cc2)NC(=O)N1 (stereo unspecified)	·	·	·	-3	·
O=C(Nc1ccc(Br)cc1C(=O)O)c1cccc(N2C(=O)c3ccccc3C2=O)c1	·	·	·	102*	·
Cc1cc(C=C2C(=O)c3ccccc3C2=O)c(C)n1-c1cccc(Cl)c1	·	·	·	4	·
Oc1ccc(C=Nc2cccc3ncccc23)c(O)c1	9	i	-10	3	7
O=C1c2ccccc2-c2onc3ccc(NCc4ccco4)c1c23	50*	i	-3	9	-22
Cc1cc(C(=O)Nc2ccccc2C(N)=O)ccc1[N+](=O)[O-]	·	·	·	0	·
Oc1ccc(N=Cc2ccc(O)c(O)c2)cc1	93*	i	-2	5	5
Cc1ccc(N=Cc2c(C(F)(F)F)[nH]n(-c3ccccc3)c2=O)cc1	·	·	·	64*	·
COc1ccc(NC(=O)c2cnn3c2NC(c2ccc(F)cc2)CC3C(F)(F)F)c(OC)c1 (stereo unspecified)	·	i	·	-2	·
CCOC(=O)N1CCC(NC(=O)CSCc2nc(-c3sccc3C)oc2C)CC1	98*	i	3	-5	-12
O=C(NC1CCCCCC1)c1cc(-c2ccco2)nc2ccccc12	·	·	·	98*	·
O=C(O)c1cccc2c1NC(c1ccccc1Br)C1CC=CC21 (stereo unspecified)	·	·	·	29	·
O=C(OCCCN1CCCCC1)c1ccc(O)cc1	-11	i	-32	6	57*
C=CCn1c(NC(=O)c2ccccc2Cl)c(C#N)c2nc3ccccc3nc21	61*	i	20	9	26
COc1ccc(C)cc1NC(=O)CCC1CCCC1	·	·	·	104*	·
COc1ccccc1NC(=O)c1cc2c(ccc3ccccc32)oc1=O	·	·	·	6	·
SMILES	Hsp90 block	BAP1 inh	DUSP1 inh	HePTP inh	Cdc25B block
CCOC(=O)c1sc2ncc([N+](=O)[O-])c(NC)c2c1N	·	·	·	-1	·
O=C(c1cc2n(n1)C(C(F)(F)F)CC(c1ccccc1)N2)N1CCOCC1 (stereo unspecified)	·	·	·	6	·
COc1ccc(-c2cc3cc(OC)c(OC)cc3c(-c3ccccc3Cl)n2)cc1OC	·	·	·	-15	·
CC1CCN(S(=O)(=O)c2ccc(NC(=O)Cn3nnc(-c4ccccc4)n3)cc2)CC1	-4	i	-16	13	16
CCCCCCCCCCCCCCSCC(=O)O	3	+	·	·	·
Oc1cc2c(c(Cl)c1O)CCNCC2c1ccccc1 (stereo unspecified)	82*	i	·	·	·
CCOC(=O)c1ccc(-n2c(-c3ccccc3)nc3ccccc3c2=O)cc1	·	·	·	98*	·
COc1ccc(OC)c(N2C(=O)CC(Cc3cc(C)cc(C)c3)C2=O)c1 (stereo unspecified)	·	·	·	97*	·
O=[N+]([O-])c1cncc([N+](=O)[O-])c1Nc1ccc(Cl)cn1	·	·	·	87*	·
CCOc1cc(C=C2C(=O)NC(=O)NC2=O)ccc1OCc1c(C)no[n+]1[O-]	·	·	·	5	·
CCOc1ccc(N2C(=O)CC(NCc3ccc(Cl)cc3Cl)C2=O)cc1 (stereo unspecified)	·	·	·	104*	·
Cc1c(-c2ccc(F)cc2)[n+](=O)c2c(n1[O-])CCC2	·	·	·	104*	·
COC(=O)c1c(-c2ccc(C)c(C)c2)csc1N	·	·	·	104*	·
COc1cc(Br)c(/C=C(\C#N)C(=O)NCc2ccco2)cc1OC	·	·	·	6	·
Cc1[nH]n(-c2ccccc2)c(=O)c1C=Nc1ccc(Cl)cc1	·	·	·	4	·
Cc1cc(C)c2c(c1)=C(c1sc(N)nc1O)C(=O)N=2	·	·	·	69*	·
O=C(O)CCCCCCCCCCN1C(=O)/C(=C/c2cccc(Br)c2)SC1=S	·	·	·	102*	·
C=CCn1c(COc2ccc(F)cc2)nnc1SCC(=O)NC(=O)NCc1ccco1	-3	i	31	10	-9
O=C(O)c1ccc2c(c1)C(=O)N(c1ccc(-c3nc4ccccc4c(=O)o3)cc1)C2=O	·	·	·	15	·
CC1(C)Cc2[nH]ccc2C(C)(C)N1	·	i	·	·	·
COC(=O)c1c(-c2ccc(Cl)cc2)csc1N	·	·	·	4	·
Cc1cc(NC(=O)CCCOc2ccc(Cl)cc2Cl)no1	-3	i	8	3	64*
O=C(N/N=C/c1ccc(OC(=O)c2ccc(Br)cc2)cc1)c1cccc([N+](=O)[O-])c1	·	·	·	52*	·
CCOc1ccc2nc(SCc3ccccn3)sc2c1	·	·	·	79*	·
CCOC(=O)c1c(-c2ccc(OC)cc2)csc1NC(=O)C1CC=CCC1C(=O)O (stereo unspecified)	·	·	·	105*	·
SMILES	Hsp90 block	BAP1 inh	DUSP1 inh	HePTP inh	Cdc25B block
COc1ccc(/C=N/NC(=O)c2cc(-c3ccc4ccccc4c3)n[nH]2)cc1O	·	·	·	68*	·
O=C(/C=C/c1ccco1)NCCCNC(=O)/C=C/c1ccco1	·	·	·	46	·
CCOc1ccc(/C=N\NC(=O)c2cncc(Br)c2)cc1	·	·	·	-16	·
CC1(C)CCC2=C(O1)c1ccccc1C(=O)C2=O	89*	i	·	·	·
O=C(NCCN1CCOCC1)c1cc(-c2ccc(Cl)cc2)nc2ccccc12	·	·	·	5	·
Brc1ccc(CNc2ccc3c(c2)ncn3-c2ccccc2)cc1	·	i	·	·	·
O=C(CSc1nnc(Cc2cc(=O)[nH]c(=O)[nH]2)n1-c1ccc(Cl)cc1)NCC1CCCO1 (stereo unspecified)	-1	i	8	9	4
O=C(OCCN1CCCCC1)c1ccc(O)cc1	-1	i	8	4	-4
Cc1ccc(S(=O)(=O)NCc2nnc(NC(=O)c3ccc(Br)cc3)s2)cc1	·	·	·	58*	·
CCCCCOC(=O)C1=C(C)NC(=S)NC1c1ccccc1 (stereo unspecified)	·	i	·	63*	·
O=C(NCc1ccccc1)C(=O)Nc1c(O)c2ccccc2[nH]c1=O	·	·	·	-16	·
CCOc1ccc(N(CC(=O)NCc2ccc(Cl)cc2)S(=O)(=O)c2ccc(Br)cc2)cc1	·	·	·	103*	·
COc1cc(/C=C(/C#N)C(N)=O)cc(Br)c1O	·	·	·	3	·
CN(C(=S)Nc1ccccc1)c1ccccc1	·	·	·	102*	·
COc1cc(/C=C(/C#N)C(=O)Nc2cccc(Br)c2)cc([N+](=O)[O-])c1O	·	·	·	104*	·
O=C(O)CCN1C(=O)c2ccccc2C1=O	-3	i	-5	0	3
